PubChem BioAssay (NCI)
About 79,000 compounds went through this panel and 15% of them were active in at least one assay; those are over-represented in the sample as a whole. Rule as the data show it: active = growth inhibition above about 70%; inactive = the rest.

What was measured:
[1] = NCI Yeast Anticancer Drug Screen. Data for the wt1 strain (AID 149);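 also: 0% = growth of vehicle-treated wt1 cultures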; conditions: S. cerevisiae wt1 strain (SPY 50644) growth inhibition, hits give high values
Method in brief: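 Each compound is tested on wt1 yeast and the loss of growth versus vehicle gives the inhibition value.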

[2] = NCI Yeast Anticancer Drug Screen. Data for the rad50EPP+ strain (AID 151);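 also: 0% = growth of vehicle-treated control cultures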; conditions: S. cerevisiae rad50 mutant strain, hits give high values
Method in brief: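 Measured: growth inhibition of rad50EPP+ yeast. Reference: vehicle-treated controls. Screen uses strains with defined genetic alterations in DNA damage repair or cell cycle control.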

[3] = NCI Yeast Anticancer Drug Screen. Data for the mgt1 strain (AID 153); conditions: S. cerevisiae mgt1 mutant growth inhibition, hits give high values
Method in brief: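 Compounds were applied to mgt1 mutant yeast, and growth was then compared against vehicle-treated control cultures to give percent inhibition.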

[4] = NCI Yeast Anticancer Drug Screen. Data for the rad50 strain (AID 155);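 also: 0% = growth of vehicle-only cultures of the same strain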; conditions: S. cerevisiae rad50 strain growth inhibition, hits give high values
Method in brief: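 Vehicle-treated cultures provide the reference for the growth inhibition reported for compound-exposed, repair-deficient yeast.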

[5] = NCI Yeast Anticancer Drug Screen. Data for the mec2-1 strain (AID 157); conditions: S. cerevisiae mec2-1 strain, hits give high values
Method in brief: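 Compounds were applied to mec2-1 yeast cells. Their growth was then compared with that of vehicle-treated cultures to give growth inhibition.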

[6] = NCI Yeast Anticancer Drug Screen. Data for the rad14 strain (AID 159);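 also: 0% = growth of vehicle-treated control cultures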; conditions: S. cerevisiae rad14 strain growth inhibition, hits give high values
Method in brief: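 Inhibition of growth is reported for a repair-deficient yeast mutant following compound treatment, calculated relative to cultures that received vehicle.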

[7] = NCI Yeast Anticancer Drug Screen. Data for the sgs1 mgt1 strain (AID 161);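 also: 0% = growth of cultures given vehicle only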; conditions: S. cerevisiae sgs1 mgt1 strain, hits give high values
Method in brief: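 Compounds are added to genetically altered yeast, and growth is compared with cultures given vehicle alone to give percent inhibition.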

[8] = NCI Yeast Anticancer Drug Screen. Data for the CLN2oe strain (AID 163);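 also: 0% = growth of vehicle-only control cultures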; conditions: S. cerevisiae CLN2oe strain, hits give high values
Method in brief: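 Cells of an engineered yeast line with disturbed cell-cycle regulation are treated with compound. Inhibition of growth is then calculated relative to the vehicle-treated reference.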

[9] = NCI Yeast Anticancer Drug Screen. Data for the cln2 rad14 strain (AID 165);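 also: 0% = growth equal to vehicle treated cultures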; conditions: S. cerevisiae cln2 rad14 strain, hits give high values
Method in brief: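 Strain: cln2 rad14 yeast, altered in cell cycle control and DNA damage repair. Read-out: growth inhibition vs vehicle.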

[10] = NCI Yeast Anticancer Drug Screen. Data for the bub3 strain (AID 167); conditions: S. cerevisiae bub3 mutant strain, hits give high values
Method in brief: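 Mutant yeast screening strain plus compound; vehicle-treated cultures serve as the 0% inhibition reference.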

[11] = NCI Yeast Anticancer Drug Screen. Data for the wt2 strain (AID 169); conditions: S. cerevisiae wt2 strain growth inhibition, hits give high values
Method in brief: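 Growth of compound-treated yeast is measured and expressed as inhibition relative to vehicle-only controls.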

[12] = NCI Yeast Anticancer Drug Screen. Data for the mlh1 strain (AID 171);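 also: 0% = growth of vehicle-treated control cultures of the same strain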; conditions: S. cerevisiae mlh1 strain growth inhibition, hits give high values
Method in brief: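 Test agents were incubated with yeast bearing a defined DNA damage repair or cell cycle control alteration; values are growth inhibition normalised to vehicle-treated cultures.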

[13] = NCI Yeast Anticancer Drug Screen. Data for the sgs1 strain (AID 173);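 also: 0% = growth of vehicle-only control cultures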; conditions: S. cerevisiae sgs1 mutant, hits give high values
Method in brief: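 Strain with an altered DNA repair or cell cycle pathway exposed to compound. Growth then measured. Value = inhibition versus vehicle control.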

[14] = NCI Yeast Anticancer Drug Screen. Data for the mlh1 rad18 strain (AID 175); conditions: S. cerevisiae mlh1 rad18 strain growth inhibition, hits give high values
Method in brief: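 A repair-deficient yeast strain is exposed to test compound, and growth is scored relative to vehicle-treated controls.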

[15] = NCI Yeast Anticancer Drug Screen. Data for the rad18 strain (AID 177); conditions: S. cerevisiae rad18 mutant growth inhibition, hits give high values
Method in brief: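 DNA-repair-defective yeast; compound treatment; growth inhibition scored against vehicle.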

[16] = at 5.0 µM (retest, dose inferred, filed as 0.5)
[17] = at 50.0 µM (retest, dose inferred, filed as 5.0)

Measured: growth inhibition

C=C[C@H]1CN2CC[C@H]1C[C@@H]2[C@@H](O)c1ccnc2ccccc12
inactive: [1]; at 1.2 µM -1% | [1]; at 3.7 µM -2% | [1]; at 11.0 µM -4% | [1]; at 33.0 µM -2% | [1]; at 100.0 µM -2% | [2]; at 1.2 µM -1% | [2]; at 3.7 µM 0% | [2]; at 11.0 µM -2% | [2]; at 33.0 µM -3% | [2]; at 100.0 µM -3% | [3]; at 1.2 µM 2% | [3]; at 3.7 µM 1% | [3]; at 11.0 µM 3% | [3]; at 33.0 µM 0% | [3]; at 100.0 µM 4% | [4]; at 1.2 µM 2% | [4]; at 3.7 µM 10% | [4]; [16] 2% | [4]; at 11.0 µM 3% | [4]; at 33.0 µM 2% | [4]; [17] 13% | [4]; at 50.0 µM -1.45% | [4]; at 100.0 µM -2% | [5]; at 1.2 µM -1% | [5]; at 3.7 µM 3% | [5]; [16] 8% | [5]; at 11.0 µM 4% | [5]; at 33.0 µM 2% | [5]; [17] 7% | [5]; at 50.0 µM -40.6% | [5]; at 100.0 µM -5% | [6]; at 1.2 µM -3% | [6]; at 3.7 µM -9% | [6]; at 11.0 µM -2% | [6]; at 33.0 µM 0% | [6]; at 100.0 µM 1% | [7]; [16] -10% | [7]; [17] -1% | [7]; at 50.0 µM -11.9% | [8]; at 1.2 µM 1% | [8]; at 3.7 µM 2% | [8]; at 11.0 µM 3% | [8]; at 33.0 µM 5% | [8]; at 100.0 µM 2% | [9]; [16] 44% | [9]; [17] 14% | [9]; at 50.0 µM 8.55% | [10]; at 1.2 µM 3% | [10]; at 3.7 µM -6% | [10]; [16] -8% | [10]; at 11.0 µM 1% | [10]; at 33.0 µM 1% | [10]; [17] -1% | [10]; at 50.0 µM -7.5% | [10]; at 100.0 µM 1% | [11]; at 1.2 µM 0% | [11]; at 3.7 µM 1% | [11]; at 11.0 µM 0% | [11]; at 33.0 µM -2% | [11]; at 100.0 µM 1% | [12]; at 1.2 µM -2% | [12]; at 3.7 µM 1% | [12]; at 11.0 µM -6% | [12]; at 33.0 µM -7% | [12]; at 100.0 µM 9% | [13]; at 1.2 µM -3% | [13]; at 3.7 µM -5% | [13]; at 11.0 µM -6% | [13]; at 33.0 µM -7% | [13]; at 100.0 µM -6% | [14]; [16] 2% | [14]; [17] 8% | [14]; at 50.0 µM 7.65% | [15]; at 1.2 µM -2% | [15]; at 3.7 µM -2% | [15]; at 11.0 µM -9% | [15]; at 33.0 µM -17% | [15]; at 100.0 µM -28%
